Molecules are shown by their SMILES. Records with an inconclusive call do not appear. The source made the active and inactive calls. Unless noted, the call rests on the fitted dose curve; in most records, active means well fitted curve in the direction sought with a large enough effect; inconclusive means small, poorly fitted or top-dose-only effect, or another doubt; inactive means no such curve, though single readings can be large; an effect the other way counts as inactive or inconclusive.

Assay [1] in a line: qHTS for differential inhibitors of proliferation of Plasmodium falciparum line HB3 (AID 1886).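 Further: parasites grown with compound for 72 h before SYBR Green readout.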 Further: potency means the concentration at half of the fitted maximal effect. The settings on record: Potency: Plasmodium falciparum HB3 proliferation inhibition.
In assay [2] the target is Ferritin light chain (Equus caballus) (UniProt P02791). Kind of assay: qHTS Validation Assay for Identification of Novel General Anesthetics (AID 2323). Further: series mostly up to about 77 µM. In a few lines:
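Competitive displacement of the profluorescent anesthetic 1-AMA (50% saturated, PBS) from 10 uM apoferritin, 10 min, room temperature. Activity is normalized 380/535 nm fluorescence; concentration-response fitted with a four-parameter Hill equation.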

The target of assay [3] is ATP-dependent DNA helicase Q1 (Homo sapiens) (UniProt P46063). Kind of assay: qHTS Validation Assay for Inhibitors of RecQ-Like Dna Helicase 1 (RECQ1) (AID 2353). Further: potency means the concentration at half of the fitted maximal effect. In a few lines:
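50 nM RECQ1T1 preincubated 15 min with compound in Tris pH 8.0 buffer with MgCl2, DTT, Tween-20 and 2.5 ug/ml poly(dI-dC); started with 200 nM TAMRA/BHQ-2 forked duplex and 2 mM ATP. Unwinding read as fluorescence (525/598 nm), two reads 2 h apart.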

Assay [4] addresses RecQ-like DNA helicase BLM (Homo sapiens) (UniProt P54132). Kind of assay: qHTS Validation Assay for Inhibitors of Bloom's syndrome helicase (BLM) (AID 2364). Further: potency means the concentration at half of the fitted maximal effect. In short, it runs like this:
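50 nM BLM preincubated 15 min at room temperature with compound in pH 8.0 Tris buffer containing 2.5 ug/ml poly(dI-dC); started with 200 nM TAMRA/BHQ-2 forked duplex and 2 mM ATP (final). Unwinding read as TAMRA fluorescence increase, two reads 2 h apart.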
(Quantitative high-throughput screening tests each substance at several concentrations.)

Assay [5] is described as follows: Cytometric Cell-Based qHTS for Inhibitors of the mTORC1 Signaling Pathway in MEF (Tsc2-/-, p53-/-) Cells (AID 2660).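 Further: percent of cells above a phospho-rpS6 to PI ratio cutoff in each well; series mostly up to about 38 µM.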 In a few lines: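 Immunofluorescence qHTS of rpS6 Ser235/236 phosphorylation: MEFs (Tsc2-/-, p53-/-) treated 24 h, 37 C, in DMEM + 10% FBS. Alexa-488 signal normalized to PI count, referenced to rapamycin (7.5 nM) and DMSO; PI cell number recorded for viability.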

The nature of assay [6]: High Content Imaging Cell-Based qHTS for Inhibitors of the mTORC1 Signaling Pathway in MEF (Tsc2-/-, p53-/-) Cells (AID 2666).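 Further: percent of cells scored positive for phospho-rpS6 Ser235/236 immunostaining by imaging.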 Further: potency means the concentration at half of the fitted maximal effect. In short, it runs like this:
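Phospho-rpS6 (Ser235/236) immunofluorescence, normalized and scored as % positive cells using rapamycin and DMSO controls, was read in empty-vector Tsc2-/-, p53-/- MEFs after 24 h compound exposure at 37 C; propidium iodide counted cells.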

Assay [7] is described as follows: High Content Imaging Cell-Based qHTS for Inhibitors of the mTORC1 Signaling Pathway in MEF Cells (AID 2667). Further: potency means the concentration at half of the fitted maximal effect. In short, it runs like this: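 WT MEFs (Tsc2-/-, p53-/- re-expressing Tsc2), in DMEM + 10% FBS, were treated with compound for 24 h at 37 C. Cells were then fixed and stained for phospho-rpS6 Ser235/236 with propidium iodide as cell count. Values are % positive cells, with thresholds set against rapamycin-treated cells.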

Assay [8] is described as follows: Cytometry Cell-Based qHTS for Inhibitors of the mTORC1 Signaling Pathway in MEF cells (AID 2668).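 Further: Tsc2-/- p53-/- mouse embryonic fibroblasts stably re-expressing wild-type Tsc2; percent cells positive for phospho-rpS6 Ser235/236 relative to propidium iodide stain; series mostly up to about 38 µM.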 In a few lines: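 Phospho-rpS6 (Ser235/236) immunofluorescence over PI signal, scored as % positive cells using thresholds from 7.5 nM rapamycin and DMSO wells, after 24 h compound exposure of WT-Tsc2-rescued Tsc2-/-, p53-/- MEFs. PI cell count recorded for viability.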

Assay [9] can be described thus: Validation screen for small molecules that induce DNA re-replication in MCF 10A normal breast cells (AID 463097). Further: nearly all actives have a fitted effect of over 60% in size. In short, it runs like this:
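Read-out is Hoechst total nuclear intensity by fluorescence scanning imager, flagging increased high-DNA-content nuclei. Compounds were incubated with MCF 10A cells for 48 hr (37 C, 5% CO2) before 40 min staining.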

Assay [10] concerns the target Ubiquitin carboxyl-terminal hydrolase 2 (Homo sapiens) (UniProt O75604). Kind of assay: qHTS Validation Assay for Inhibitors of Ubiquitin-specific Protease USP2a Using CHOP2 as the Reporter (AID 463106). In a few lines:
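USP2 core (10 nM final) was preincubated with compound 30 min at RT in pH 8.0 Tris/CaCl2/beta-ME/CHAPS buffer. Ub-CHOP2 and reporter substrate (25 nM final each) were then added, with fluorescence (Ex 485/Em 531) read after 60 min. Data were normalized to NEM full inhibition and fitted to concentration-response curves.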

For assay [11], the target named is DNA polymerase III PolC-type (Bacillus subtilis (strain 168)) (UniProt P13267). Kind of assay: qHTS Validation Assay for the Inhibitors of DNA Replication in Gram-Positive Bacteria (AID 485295). Further: potency means the concentration at half of the fitted maximal effect. In short, it runs like this:
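Double-stranded DNA product detected by PicoGreen fluorescence after EDTA quench. Compound incubated with B. subtilis holoenzyme (PolC, beta subunit, SSB, primase) before substrate addition; primed replication of M13Gori with dNTPs and NTPs at room temperature; DMSO defines 0% inhibition.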

Assay [12] deals with Tumor susceptibility gene 101 protein (Homo sapiens) (UniProt Q99816). The assay is described as follows: qHTS Validation Assay for Iinhibitors of HIV-1 Budding by Blocking the Interaction of PTAP/TSG101 (AID 485342; calls by dose curve). In short, it runs like this:
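Fluorescence polarization of 50 nM FITC-PTAP peptide bound to 10 uM Tsg101 binding domain was read after 20 min room-temperature incubation with compounds, in 10 mM HEPES pH 7.5, 0.15 M NaCl, 0.01% Tween 20.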

Assay [13] in a line: qHTS Validation Assay to Find Inhibitors of Chronic Active B-Cell Receptor Signaling (AID 485345; active means well fitted curve in the direction sought with a large enough effect in the main read-out, with a control signal flat, not every such curve was filed as active). In short, it runs like this:
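TMD8 ABC-DLBCL cells stably carrying doxycycline-inducible IkappaBalpha–green luciferase fusion plus unfused red luciferase; compounds 46 uM to 3 nM, 4 h at 37C with doxycycline. Corrected green/red luminescence ratio normalized to 10 uM MG-132 and basal cell wells; curves fitted.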

For assay [14], the target named is Beta-2 adrenergic receptor (Homo sapiens) (UniProt P07550). Kind of assay: qHTS validation assay of beta-arrestin-biased ligands of beta2-adrenergic receptor (AID 485366). In short, it runs like this:
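Arrestin-recruitment (Tango) reporter: ligand-bound beta2-AR recruits beta-arrestin, releasing tTA, which upregulates luciferase. Titrations of up to 46 microM incubated 18 hr at 37 degrees C before luminescent readout.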

Assay [15] in a line: Quantitative high throughput screen for delayed death inhibitors of the malarial parasite plastid, 96 hour incubation (AID 488745). Further: nearly all actives have a fitted effect of over 70% in size. Further: potency means the concentration at half of the fitted maximal effect. In a few lines:
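Growth of reporter-bearing P. falciparum in red cells is measured after 96 h with compound, covering two erythrocytic cycles. Luminescence from the integrated luciferase serves as the growth signal.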

Assay [16] can be described thus: Quantitative high throughput screen for delayed death inhibitors of the malarial parasite plastid, 48 hour incubation (AID 488752). Further: nearly all actives have a fitted effect of over 65% in size. Further: potency means the concentration at half of the fitted maximal effect. In short, it runs like this: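 One parasite generation (48 h, 37 C, 5% CO2) of luciferase-reporter P. falciparum in erythrocytes is run with test compound; decreased luminescence indicates inhibited growth.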
For assay [17], the target named is Thioredoxin reductase 1, cytoplasmic (Rattus norvegicus) (UniProt O89049). Kind of assay: qHTS Assay for Substrates of Mammalian Selenoprotein Thioredoxin Reductase 1 (TrxR1) (AID 488772).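 Further: NADPH fluorescence in the first read after selenite addition and not the 8 min delta; series mostly up to about 57 µM; a drop in NADPH fluorescence below the no-compound background marks a TrxR1 substrate.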 In short, it runs like this:
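Quantitative HTS in Tris-HCl buffer at pH 7.5 with EDTA and Tween-20, using rat TrxR1, 400 uM NADPH and 400 uM selenite (final). A fall in initial NADPH fluorescence relative to background marked substrate behaviour.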

Assay [18] is described as follows: qHTS Assay for Modulators of Human Peripheral Myelin Protein 22 (PMP22) Expression/Activity (AID 1967; active means well fitted curve in the direction sought with a large enough effect in the signal ratio; the % refers to the signal ratio). In a few lines: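 Readout is the corrected green/red luminescence ratio after 24 h compound exposure, normalised to untreated cells (0%). Engineered MSC80 mouse Schwann cells express green luciferase from the mouse Pmp22 promoter and red luciferase from EF-alpha as internal control.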

Assay [19] concerns the target ATP-dependent 6-phosphofructokinase (Trypanosoma brucei brucei) (UniProt O15648). The assay is described as follows: qHTS Validation Assay to Find Inhibitors of T. brucei phosphofructokinase (AID 485368). The settings on record: outcome: dose series up to 57.5 µM. In short, it runs like this: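 Steps: substrate mix (0.5 mM F6P, 0.1 mM ATP, MgCl2, TEA pH 8.0); compound; 1.25 nM T. brucei PFK; 45 min RT; ATP depletion 10 min; ADP-to-ATP detection 10 min; luminescence read; curve fitting and classification.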

Sequence of ATP-dependent 6-phosphofructokinase (Trypanosoma brucei brucei) (O15648 whole entry, looked up): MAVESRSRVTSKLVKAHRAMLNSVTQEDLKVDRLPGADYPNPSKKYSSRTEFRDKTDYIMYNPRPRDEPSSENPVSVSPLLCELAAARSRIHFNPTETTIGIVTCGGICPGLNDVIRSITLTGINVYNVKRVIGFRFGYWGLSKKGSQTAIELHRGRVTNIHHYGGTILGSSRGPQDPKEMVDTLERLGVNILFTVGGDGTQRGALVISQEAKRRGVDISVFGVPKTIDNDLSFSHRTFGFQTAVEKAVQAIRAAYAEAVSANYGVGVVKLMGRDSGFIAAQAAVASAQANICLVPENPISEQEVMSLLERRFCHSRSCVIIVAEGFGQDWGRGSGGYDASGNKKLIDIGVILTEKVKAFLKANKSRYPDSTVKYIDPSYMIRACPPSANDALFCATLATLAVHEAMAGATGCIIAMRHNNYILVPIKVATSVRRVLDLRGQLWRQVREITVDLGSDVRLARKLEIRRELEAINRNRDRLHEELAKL
Sequence of Ubiquitin carboxyl-terminal hydrolase 2 (Homo sapiens) (O75604 whole entry, looked up): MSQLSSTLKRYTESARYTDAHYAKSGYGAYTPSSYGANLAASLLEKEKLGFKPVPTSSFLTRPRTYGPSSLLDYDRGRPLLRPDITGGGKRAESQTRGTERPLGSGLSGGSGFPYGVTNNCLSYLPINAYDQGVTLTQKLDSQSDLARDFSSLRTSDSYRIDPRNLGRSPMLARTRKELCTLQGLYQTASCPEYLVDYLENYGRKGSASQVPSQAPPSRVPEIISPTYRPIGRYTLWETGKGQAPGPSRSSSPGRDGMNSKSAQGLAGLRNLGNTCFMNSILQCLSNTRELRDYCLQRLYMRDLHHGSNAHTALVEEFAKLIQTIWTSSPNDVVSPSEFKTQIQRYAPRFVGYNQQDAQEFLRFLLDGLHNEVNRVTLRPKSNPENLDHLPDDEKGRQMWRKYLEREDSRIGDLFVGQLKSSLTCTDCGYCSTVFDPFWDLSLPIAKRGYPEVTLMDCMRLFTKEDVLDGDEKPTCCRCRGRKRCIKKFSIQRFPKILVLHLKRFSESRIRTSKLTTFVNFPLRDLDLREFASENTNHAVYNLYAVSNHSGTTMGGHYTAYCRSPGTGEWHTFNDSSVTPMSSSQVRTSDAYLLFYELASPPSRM
Sequence of ATP-dependent DNA helicase Q1 (Homo sapiens) (P46063 whole entry, looked up): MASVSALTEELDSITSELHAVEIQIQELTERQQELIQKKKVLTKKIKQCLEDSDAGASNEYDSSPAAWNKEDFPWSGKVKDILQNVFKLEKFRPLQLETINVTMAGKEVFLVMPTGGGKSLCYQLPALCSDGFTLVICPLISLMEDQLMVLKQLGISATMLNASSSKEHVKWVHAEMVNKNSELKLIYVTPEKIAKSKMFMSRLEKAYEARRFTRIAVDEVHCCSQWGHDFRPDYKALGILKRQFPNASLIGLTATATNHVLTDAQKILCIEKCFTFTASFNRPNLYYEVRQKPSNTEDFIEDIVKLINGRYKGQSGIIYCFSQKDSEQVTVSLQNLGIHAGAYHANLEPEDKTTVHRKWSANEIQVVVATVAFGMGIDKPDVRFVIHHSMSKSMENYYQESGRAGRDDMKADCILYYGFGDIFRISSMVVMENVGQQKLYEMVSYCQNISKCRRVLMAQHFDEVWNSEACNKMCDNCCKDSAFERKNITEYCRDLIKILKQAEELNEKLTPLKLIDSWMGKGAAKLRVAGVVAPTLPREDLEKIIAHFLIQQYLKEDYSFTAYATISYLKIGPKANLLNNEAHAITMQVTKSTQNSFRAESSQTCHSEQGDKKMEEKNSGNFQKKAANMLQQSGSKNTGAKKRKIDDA
Sequence of DNA polymerase III PolC-type (Bacillus subtilis (strain 168)) (P13267 whole entry, looked up): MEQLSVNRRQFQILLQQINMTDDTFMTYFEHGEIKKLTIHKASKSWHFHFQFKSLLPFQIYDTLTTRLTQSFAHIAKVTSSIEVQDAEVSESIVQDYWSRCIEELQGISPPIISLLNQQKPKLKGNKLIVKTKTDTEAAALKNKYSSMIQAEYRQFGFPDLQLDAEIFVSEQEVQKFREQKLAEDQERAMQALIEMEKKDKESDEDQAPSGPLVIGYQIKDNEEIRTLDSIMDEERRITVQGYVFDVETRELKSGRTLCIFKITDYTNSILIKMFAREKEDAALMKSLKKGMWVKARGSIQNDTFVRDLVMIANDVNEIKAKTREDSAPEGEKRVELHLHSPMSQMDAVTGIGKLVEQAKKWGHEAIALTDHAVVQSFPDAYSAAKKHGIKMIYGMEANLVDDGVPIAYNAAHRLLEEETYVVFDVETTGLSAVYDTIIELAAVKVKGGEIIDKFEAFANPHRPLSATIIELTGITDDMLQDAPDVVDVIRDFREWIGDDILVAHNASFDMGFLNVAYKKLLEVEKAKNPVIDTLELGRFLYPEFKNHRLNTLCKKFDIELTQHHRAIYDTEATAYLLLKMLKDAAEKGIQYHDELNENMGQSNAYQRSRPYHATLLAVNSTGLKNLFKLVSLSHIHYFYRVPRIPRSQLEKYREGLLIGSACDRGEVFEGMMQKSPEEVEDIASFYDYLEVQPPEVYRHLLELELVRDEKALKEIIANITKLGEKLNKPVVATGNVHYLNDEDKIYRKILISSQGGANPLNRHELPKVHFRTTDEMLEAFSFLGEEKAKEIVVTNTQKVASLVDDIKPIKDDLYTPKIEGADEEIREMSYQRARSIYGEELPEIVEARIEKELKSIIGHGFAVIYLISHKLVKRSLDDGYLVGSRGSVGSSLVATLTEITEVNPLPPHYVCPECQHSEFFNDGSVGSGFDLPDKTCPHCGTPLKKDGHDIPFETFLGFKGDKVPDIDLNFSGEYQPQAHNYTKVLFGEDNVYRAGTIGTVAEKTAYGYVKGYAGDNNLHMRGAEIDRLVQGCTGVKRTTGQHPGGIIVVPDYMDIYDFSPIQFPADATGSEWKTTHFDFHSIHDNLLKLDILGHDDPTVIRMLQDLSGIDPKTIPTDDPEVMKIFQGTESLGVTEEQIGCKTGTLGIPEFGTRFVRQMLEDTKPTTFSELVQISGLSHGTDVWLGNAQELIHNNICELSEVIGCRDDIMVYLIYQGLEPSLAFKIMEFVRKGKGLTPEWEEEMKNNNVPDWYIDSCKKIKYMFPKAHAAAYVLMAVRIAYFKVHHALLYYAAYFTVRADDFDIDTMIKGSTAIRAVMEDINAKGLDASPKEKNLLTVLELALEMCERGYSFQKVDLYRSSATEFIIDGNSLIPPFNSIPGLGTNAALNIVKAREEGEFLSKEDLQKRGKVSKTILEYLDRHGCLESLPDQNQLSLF
Sequence of Beta-2 adrenergic receptor (Homo sapiens) (P07550 whole entry, looked up): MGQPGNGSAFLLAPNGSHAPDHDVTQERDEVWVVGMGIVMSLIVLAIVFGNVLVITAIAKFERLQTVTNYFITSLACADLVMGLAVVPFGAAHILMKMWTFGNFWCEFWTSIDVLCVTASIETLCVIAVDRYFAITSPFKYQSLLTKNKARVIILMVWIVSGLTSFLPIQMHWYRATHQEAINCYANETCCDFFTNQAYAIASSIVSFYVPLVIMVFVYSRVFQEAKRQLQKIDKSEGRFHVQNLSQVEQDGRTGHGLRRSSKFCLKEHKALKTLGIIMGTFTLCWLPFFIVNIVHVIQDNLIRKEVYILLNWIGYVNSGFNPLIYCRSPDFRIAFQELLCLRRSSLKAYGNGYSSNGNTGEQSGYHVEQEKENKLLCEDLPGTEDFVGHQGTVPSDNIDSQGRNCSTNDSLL
Sequence of Tumor susceptibility gene 101 protein (Homo sapiens) (Q99816 whole entry, looked up, the tested form may be a part): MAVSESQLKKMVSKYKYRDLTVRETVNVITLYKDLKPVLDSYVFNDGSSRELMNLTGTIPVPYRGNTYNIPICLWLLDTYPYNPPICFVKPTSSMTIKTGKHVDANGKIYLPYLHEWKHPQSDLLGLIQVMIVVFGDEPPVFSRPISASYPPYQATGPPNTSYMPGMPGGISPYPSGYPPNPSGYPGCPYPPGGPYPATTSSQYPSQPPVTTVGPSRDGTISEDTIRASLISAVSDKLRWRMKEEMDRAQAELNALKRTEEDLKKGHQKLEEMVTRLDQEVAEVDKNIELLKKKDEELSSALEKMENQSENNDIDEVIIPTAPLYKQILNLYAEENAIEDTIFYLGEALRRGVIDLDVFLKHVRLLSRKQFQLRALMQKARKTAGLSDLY
Sequence of Thioredoxin reductase 1, cytoplasmic (Rattus norvegicus) (O89049 whole entry, looked up): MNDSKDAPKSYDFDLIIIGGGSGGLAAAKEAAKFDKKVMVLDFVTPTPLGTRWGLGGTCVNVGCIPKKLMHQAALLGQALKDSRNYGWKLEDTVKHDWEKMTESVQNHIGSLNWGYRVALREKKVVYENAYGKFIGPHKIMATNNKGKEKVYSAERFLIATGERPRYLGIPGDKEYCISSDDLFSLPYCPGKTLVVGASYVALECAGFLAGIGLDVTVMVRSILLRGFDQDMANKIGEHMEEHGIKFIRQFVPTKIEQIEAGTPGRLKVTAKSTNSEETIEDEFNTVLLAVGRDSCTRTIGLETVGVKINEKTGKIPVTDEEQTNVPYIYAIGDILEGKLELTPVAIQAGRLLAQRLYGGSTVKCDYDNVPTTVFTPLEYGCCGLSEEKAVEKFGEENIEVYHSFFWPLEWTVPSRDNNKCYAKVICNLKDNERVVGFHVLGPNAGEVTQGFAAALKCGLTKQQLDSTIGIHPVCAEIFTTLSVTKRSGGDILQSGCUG
Sequence of Ferritin light chain (Equus caballus) (P02791 2-175 limits assumed): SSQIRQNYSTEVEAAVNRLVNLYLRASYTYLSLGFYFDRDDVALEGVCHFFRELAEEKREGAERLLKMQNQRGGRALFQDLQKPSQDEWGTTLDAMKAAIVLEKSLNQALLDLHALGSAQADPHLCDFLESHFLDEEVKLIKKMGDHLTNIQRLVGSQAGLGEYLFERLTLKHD

As to `c1cnc(N2CCN(Cc3ccc4c(c3)OCO4)CC2)nc1`, the Potency entry in assay [1], in assay [3], in assay [4], in assay [6], in assay [7] and in assay [8] was “inactive” in each case. Moreover, the Potency entry in assay [9], in assay [11], in [13], in assay [15] and in assay [16] was “inactive” throughout. Also, the compound was classed as inactive in [2], in assay [5], in [10], in [12], in [14] and in assay [17].
As for `CC(C)NCC(O)c1cc(O)cc(O)c1` (stereo not drawn), the Potency entry in assay [1], in assay [3], in assay [6], in assay [7], in [8] and in assay [9] was “inactive” throughout. In addition, the Potency entry in [11], in assay [13], in assay [15] and in [16] was “inactive” each time. Also, the result in assay [18], in [2], in assay [5], in [10], in assay [12] and in [19] was inactive. The compound was called inactive in assay [17].
Take `CCCNC(C)C(=O)Nc1ccccc1C` (stereo not drawn): the Potency result in assay [1], in assay [3], in [4], in [6], in assay [7] and in assay [8] was “inactive” throughout. Moreover, the Potency result in assay [9], in assay [11], in [13] and in assay [15] was “inactive” each time. For the same compound, the result in [2], in assay [5], in assay [10], in [12], in assay [14] and in assay [19] was inactive. In addition, in assay [17], the compound was classed as inactive.
Consider `N[C@@H](COP(=O)(O)O)C(=O)O`, for which the Potency entry in [1], in assay [6], in assay [7], in assay [8], in [9] and in assay [11] was “inactive” each time. For the same compound, the Potency result in assay [13], in assay [15] and in assay [16] was “inactive” each time. Also, the result in assay [18], in assay [2], in assay [5], in assay [10], in assay [12] and in [14] was inactive. Also, the call in [19] and in [17] was inactive.
Take `NC(=O)c1ncn([C@@H]2O[C@H](CO)[C@@H](O)[C@H]2O)c1O`: the Potency entry in assay [1], in assay [3], in assay [6], in assay [7], in assay [8] and in [9] was “inactive” in each case. For the same compound, the Potency result in assay [11], in [13], in assay [15] and in assay [16] was “inactive” each time. The call in [2], in assay [5], in [10], in assay [12], in assay [14] and in assay [17] was inactive.
Regarding `O=C(O)CN(CCN(CC(=O)O)CC(=O)O)CCN(CC(=O)O)CC(=O)O`, the Potency entry in assay [1], in [3], in assay [6], in assay [7], in [8] and in assay [9] was “inactive” throughout. The Potency entry in assay [11], in [13] and in assay [16] was “inactive” in each case. Also, the compound was called inactive in assay [2], in assay [5], in assay [10], in assay [12], in assay [14] and in [17].
On to `CCCN(CCC)C(=O)C(CCC(=O)O)NC(=O)c1ccccc1` (stereo not drawn), for which the Potency result in assay [1], in assay [4], in assay [6], in assay [7], in [8] and in assay [9] was “inactive” throughout. The Potency entry in [11], in assay [13], in assay [15] and in [16] was “inactive” throughout. In addition, the outcome in [2], in assay [5], in [10], in assay [12], in assay [14] and in assay [19] was inactive. Moreover, in [17], the result was inactive.
Take `CC(=O)[C@]1(O)Cc2c(O)c3c(c(O)c2[C@@H](O[C@H]2C[C@H](N)[C@H](O)[C@H](C)O2)C1)C(=O)c1ccccc1C3=O`: the Potency in assay [1] is 1120 nM (active); in assay [3], 11200 nM (active); in assay [4] it was 12600 nM (active); in assay [6] it was 2330 nM (active); in assay [7], 414 nM (active); in assay [11], 1060 nM (active). The values for the Potency in assay [15] and in [16] were 3290 nM (active) and 3700 nM (active), respectively. The outcome in [2], in [14] and in [17] was inactive. In addition, the Potency entry in assay [9] is “inactive”.

The values are drawn from PubChem BioAssay (NCATS).
